Laboratory results from PubChem BioAssay (EPA / NIEHS).
Results filed as inconclusive are left out. The source made the active and inactive calls. The calls were made as follows, unless noted: active = hit-call score of the fitted dose curve at least 0.9, where 1 is the maximum; inactive = score below 0.9.

Tests used:
[1] = target: human RAR-related Orphan Receptor gamma (RORg), RORC (gene 6097) (UniProt P51449); assay: ATG_RORg_TRANS: Attagene TRANS-FACTORIAL HepG2 Assay for human RAR-related Orphan Receptor gamma (RORg) (AID 2283011; active = hit-call score of the fitted dose curve at least 0.9, where 1 is the maximum)
Chain of human RAR-related Orphan Receptor gamma (RORg), RORC (gene 6097) (P51449 whole entry, looked up, the tested form may be a part): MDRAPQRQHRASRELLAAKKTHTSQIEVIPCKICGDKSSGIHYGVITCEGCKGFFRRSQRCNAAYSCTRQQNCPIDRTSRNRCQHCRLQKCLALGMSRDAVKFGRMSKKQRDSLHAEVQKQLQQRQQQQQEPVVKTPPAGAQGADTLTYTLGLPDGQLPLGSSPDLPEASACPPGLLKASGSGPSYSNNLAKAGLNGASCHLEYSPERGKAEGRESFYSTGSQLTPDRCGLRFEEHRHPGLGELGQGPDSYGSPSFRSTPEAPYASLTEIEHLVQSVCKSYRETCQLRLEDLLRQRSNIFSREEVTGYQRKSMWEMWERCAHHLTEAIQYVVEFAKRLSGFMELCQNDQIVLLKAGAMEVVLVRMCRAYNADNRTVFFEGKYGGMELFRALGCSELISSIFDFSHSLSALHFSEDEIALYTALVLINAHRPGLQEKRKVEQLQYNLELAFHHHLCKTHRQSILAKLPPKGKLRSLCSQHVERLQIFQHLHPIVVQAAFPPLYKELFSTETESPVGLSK
In short: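 Chimeric RORg-Gal4 transactivation in transfected HepG2; 24 h exposure; RT-PCR/capillary electrophoresis readout of reporter mRNA, DMSO baseline.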

[2] = target: Retinoic acid receptor RXR-alpha (Homo sapiens) (UniProt P19793); assay: ATG_RXRa_TRANS: Attagene TRANS-FACTORIAL HepG2 Assay for human Retinoid X Receptor alpha (RXRa) (AID 2283012; active = hit-call score of the fitted dose curve at least 0.9, where 1 is the maximum)
Chain of Retinoic acid receptor RXR-alpha (Homo sapiens) (P19793 whole entry, looked up, the tested form may be a part): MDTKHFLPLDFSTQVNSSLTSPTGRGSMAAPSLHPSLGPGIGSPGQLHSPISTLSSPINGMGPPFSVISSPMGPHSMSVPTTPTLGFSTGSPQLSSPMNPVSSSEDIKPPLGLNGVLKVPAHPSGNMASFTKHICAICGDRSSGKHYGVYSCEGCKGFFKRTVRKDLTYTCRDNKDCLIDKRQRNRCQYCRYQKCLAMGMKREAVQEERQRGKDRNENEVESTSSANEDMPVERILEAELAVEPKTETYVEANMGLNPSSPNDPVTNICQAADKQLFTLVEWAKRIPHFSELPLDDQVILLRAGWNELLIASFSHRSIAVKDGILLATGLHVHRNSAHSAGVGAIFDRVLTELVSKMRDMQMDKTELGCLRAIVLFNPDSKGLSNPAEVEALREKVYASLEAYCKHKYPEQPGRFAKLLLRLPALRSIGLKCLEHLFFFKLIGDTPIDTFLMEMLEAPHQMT
In short: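 Measures exogenous chimeric NR-GAL4 activity in transfected HepG2 liver cells after 24 h of dosing. Induced reporter mRNA was detected by RT-PCR with capillary electrophoresis, and gain of signal was analysed against DMSO.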

[3] = target: human Thyroid Receptor alpha (THRa1), THRA (gene 7067) (UniProt P10827); assay: ATG_THRa1_TRANS: Attagene TRANS-FACTORIAL HepG2 Assay for human Thyroid Receptor alpha (THRa1) (AID 2283014; active = hit-call score of the fitted dose curve at least 0.9, where 1 is the maximum)
Chain of human Thyroid Receptor alpha (THRa1), THRA (gene 7067) (P10827 whole entry, looked up, the tested form may be a part): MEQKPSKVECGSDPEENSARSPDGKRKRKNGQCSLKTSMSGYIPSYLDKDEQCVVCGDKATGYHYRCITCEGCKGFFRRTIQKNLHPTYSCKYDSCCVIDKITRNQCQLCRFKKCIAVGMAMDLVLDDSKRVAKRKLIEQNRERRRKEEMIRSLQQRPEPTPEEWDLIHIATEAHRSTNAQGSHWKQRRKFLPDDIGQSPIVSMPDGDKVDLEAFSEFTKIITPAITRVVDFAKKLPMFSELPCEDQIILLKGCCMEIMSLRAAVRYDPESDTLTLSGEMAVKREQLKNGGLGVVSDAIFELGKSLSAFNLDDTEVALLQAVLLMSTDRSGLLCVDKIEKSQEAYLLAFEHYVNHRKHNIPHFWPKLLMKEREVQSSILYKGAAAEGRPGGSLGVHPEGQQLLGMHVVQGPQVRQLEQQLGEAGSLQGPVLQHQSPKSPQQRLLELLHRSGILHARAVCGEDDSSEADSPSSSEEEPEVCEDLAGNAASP
In short: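 Measured here is mRNA from a GAL4-UAS reporter in transfected HepG2 cells carrying a Gal4-fused receptor, 24 h post-dose. DMSO served as negative control and baseline.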

[4] = read-out: E-selectin (Homo sapiens) (UniProt P16581); assay: BSK_3C_Eselectin: BioMAP Diversity Plus: 3C Assay for Eselectin Biomarker Activity (AID 2283015); conditions: primary human endothelial cells (HUVEC); actives raise or lower the signal
In short: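 Endpoint derived by bidirectional fitting against DMSO vehicle; signal is ELISA-detected E-selectin from primary HUVEC at 24 h post-dosing, with parallel SRB staining (0.1% SRB, 560 nm) flagging cytotoxicity.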

[5] = read-out: Interleukin-1 alpha (IL1a), IL1A (gene 3552); assay: BSK_BE3C_IL1a: BioMAP Diversity Plus: BE3C Assay for Interleukin-1 alpha (IL1a) Biomarker Activity (AID 2283016); conditions: primary human bronchial epithelial cells; actives raise or lower the signal
In short: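 Signal from IL-1a ELISA, taken 24 h after chemical dosing of human bronchial epithelial cells, is compared with DMSO as baseline using bidirectional curve fitting.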

[6] = read-out: Monocyte Chemoattractant Protein-1 (MCP1), CCL2 (gene 6347); assay: BSK_3C_MCP1: BioMAP Diversity Plus: 3C Assay for Monocyte Chemoattractant Protein-1 (MCP1) Biomarker Activity (AID 2283017); conditions: primary human endothelial cells (HUVEC); actives raise or lower the signal
In short: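 Using human vascular primary endothelium, researchers measured MCP-1 by ELISA 24 h after treatment, with DMSO serving as negative control for bidirectional fitting.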

[7] = read-out: Monocyte Chemoattractant Protein-1 (MCP1), CCL2 (gene 6347); assay: BSK_4H_MCP1: BioMAP Diversity Plus: 4H Assay for Monocyte Chemoattractant Protein-1 (MCP1) Biomarker Activity (AID 2283018); conditions: primary human endothelial cells (HUVEC); actives raise or lower the signal
In short: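 Endothelial cells from umbilical vein were treated with test chemical, then after 24 h MCP-1 levels were quantified by ELISA; endpoint values came from bidirectional fitting with DMSO as baseline of activity.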

[8] = read-out: Interleukin-8 (IL8), CXCL8 (gene 3576); assay: BSK_3C_IL8: BioMAP Diversity Plus: 3C Assay for Interleukin-8 (IL8) Biomarker Activity (AID 2283020); conditions: primary human endothelial cells (HUVEC); actives raise or lower the signal
In short: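 Endothelial primary cells of human umbilical vein origin are dosed with chemical; after 24 h the IL-8 biomarker is measured by ELISA, and concentration–response is fitted in both directions versus DMSO.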

[9] = read-out: Monokine induced gamma interferon (MIG), CXCL9 (gene 4283); assay: BSK_3C_MIG: BioMAP Diversity Plus: 3C Assay for Monokine induced gamma interferon (MIG) Biomarker Activity (AID 2283021); conditions: primary human endothelial cells (HUVEC); actives raise or lower the signal;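 as to AC50: MIG protein level measured by immunoassay in the treated endothelial cultures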
In short: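 Endothelial primary cells (human umbilical vein) are dosed with test chemical in the 3C system. MIG levels are measured by ELISA at 24 h and fitted in both directions relative to DMSO.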

[10] = BSK_3C_SRB: Viability Assessment in the BioMAP Diversity Plus: 3C Assay (AID 2283023); conditions: primary human endothelial cells (HUVEC);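 also: fitted both ways against DMSO so a hit may be signal rise or drop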
In short: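 Overt cytotoxicity is gauged in parallel confluent HUVEC cultures by SRB total-protein staining at the time of biomarker measurement, 24 h after dosing. Gain or loss of signal is fitted versus DMSO.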

[11] = read-out: Matrix Metallopeptidase 1 (MMP1), MMP1 (gene 4312); assay: BSK_BE3C_MMP1: BioMAP Diversity Plus: BE3C Assay for Matrix Metallopeptidase 1 (MMP1) Biomarker Activity (AID 2283024); conditions: primary human bronchial epithelial cells; actives raise or lower the signal
In short: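 MMP1 signal, measured by ELISA after a 24 h chemical exposure of human primary bronchial epithelial cells, is analysed with bidirectional fitting using DMSO as negative control.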

[12] = BSK_3C_Vis: BioMAP Diversity Plus: 3C Assay for Morphology Visualization (AID 2283025); conditions: primary human endothelial cells (HUVEC);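 also: fitted both ways so gain or loss versus DMSO counts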
In short: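 Morphology read by light microscopy serves as a background control for the multiplexed 3C assay in human umbilical vein endothelial cells, taken 24 h after dosing, with DMSO as the negative control and bidirectional curve fitting.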

[13] = read-out: Pselectin, SELP (gene 6403); assay: BSK_4H_Pselectin: BioMAP Diversity Plus: 4H Assay for Pselectin Biomarker Activity (AID 2283026); conditions: primary human endothelial cells (HUVEC); actives raise or lower the signal
In short: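 Endothelial primary cells (human umbilical vein) are dosed, incubated 24 h, and assayed for surface P-selectin by ELISA; responses in either direction are fitted relative to the DMSO negative control.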

[14] = BSK_4H_SRB: Viability Assessment in the BioMAP Diversity Plus: 4H Assay (AID 2283027); conditions: primary human endothelial cells (HUVEC);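 also: cells exposed to compound for 24 h before staining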
In short: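 Cytotoxicity read-out in primary human endothelial cells: after 24 h compound exposure, cells were TCA-fixed (10%), stained with 0.1% SRB and absorbance taken at 560 nm. Values fitted in both directions relative to DMSO.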

[15] = read-out: Thrombomodulin, THBD (gene 7056); assay: BSK_3C_Thrombomodulin: BioMAP Diversity Plus: 3C Assay for Thrombomodulin Biomarker Activity (AID 2283029); conditions: primary human endothelial cells (HUVEC); actives raise or lower the signal
In short: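 Endothelial cells from umbilical vein are dosed with test chemical and incubated 24 h. Thrombomodulin is then quantified by ELISA, with DMSO serving as negative control and activity baseline.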

[16] = read-out: Urokinase-type plasminogen activator receptor (uPAR), PLAUR (gene 5329); assay: BSK_4H_uPAR: BioMAP Diversity Plus: 4H Assay for Urokinase-type plasminogen activator receptor (uPAR) Biomarker Activity (AID 2283030); conditions: primary human endothelial cells (HUVEC); actives raise or lower the signal
In short: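 Endpoint derived via bidirectional curve fitting against DMSO baseline; readout was ELISA detection of uPAR on umbilical vein endothelial cells at 24 h post-treatment, with SRB-stained parallel cultures assessing cytotoxicity.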

[17] = BSK_BE3C_SRB: Viability Assessment in the BioMAP Diversity Plus: BE3C Assay (AID 2283028); conditions: primary human bronchial epithelial cells
In short: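 SRB total-protein staining (0.1%, after TCA fixation) of chemically dosed human bronchial epithelial primary cells at 24 h; DMSO serves as the negative control for bidirectional curve fitting.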

[18] = target: human Retinoid X Receptor beta (RXRb), RXRB (gene 6257) (UniProt P28702); assay: ATG_RXRb_TRANS: Attagene TRANS-FACTORIAL HepG2 Assay for human Retinoid X Receptor beta (RXRb) (AID 2283013; active = hit-call score of the fitted dose curve at least 0.9, where 1 is the maximum)
Chain of human Retinoid X Receptor beta (RXRb), RXRB (gene 6257) (P28702 whole entry, looked up, the tested form may be a part): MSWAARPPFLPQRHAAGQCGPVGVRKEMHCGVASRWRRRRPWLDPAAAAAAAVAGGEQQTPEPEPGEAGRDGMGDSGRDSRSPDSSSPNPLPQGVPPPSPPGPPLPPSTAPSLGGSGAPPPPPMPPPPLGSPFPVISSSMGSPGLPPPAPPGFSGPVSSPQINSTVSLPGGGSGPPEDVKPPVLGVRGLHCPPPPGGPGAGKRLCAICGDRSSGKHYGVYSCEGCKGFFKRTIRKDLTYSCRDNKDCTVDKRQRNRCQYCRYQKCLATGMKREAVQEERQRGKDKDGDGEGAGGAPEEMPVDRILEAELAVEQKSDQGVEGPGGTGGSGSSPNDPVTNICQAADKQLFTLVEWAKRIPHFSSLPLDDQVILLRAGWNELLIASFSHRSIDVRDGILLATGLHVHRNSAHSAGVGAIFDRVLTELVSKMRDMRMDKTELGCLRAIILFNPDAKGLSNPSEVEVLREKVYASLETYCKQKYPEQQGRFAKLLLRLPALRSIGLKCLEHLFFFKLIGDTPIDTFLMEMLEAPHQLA
In short: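 Chimeric receptor-Gal4 activity was assessed in transiently transfected human HepG2 cells after 24 h exposure. Transcripts from GAL4-UAS reporters were quantified by fluorescent RT-PCR and capillary electrophoresis, with DMSO as negative control and baseline.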

[19] = read-out: Human Leukocyte Antigen - DR isotype (HLADR), HLA-DRA (gene 3122); assay: BSK_3C_HLADR: BioMAP Diversity Plus: 3C Assay for Human Leukocyte Antigen - DR isotype (HLADR) Biomarker Activity (AID 2283019); conditions: primary human endothelial cells (HUVEC); actives raise or lower the signal
In short: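 Compound added to primary HUVEC cultures, 24 h incubation, then HLA-DR determined by ELISA; endpoint derived by bidirectional fitting relative to DMSO negative control.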

Measured: AC50

Chain of E-selectin (Homo sapiens) (P16581 whole entry, looked up): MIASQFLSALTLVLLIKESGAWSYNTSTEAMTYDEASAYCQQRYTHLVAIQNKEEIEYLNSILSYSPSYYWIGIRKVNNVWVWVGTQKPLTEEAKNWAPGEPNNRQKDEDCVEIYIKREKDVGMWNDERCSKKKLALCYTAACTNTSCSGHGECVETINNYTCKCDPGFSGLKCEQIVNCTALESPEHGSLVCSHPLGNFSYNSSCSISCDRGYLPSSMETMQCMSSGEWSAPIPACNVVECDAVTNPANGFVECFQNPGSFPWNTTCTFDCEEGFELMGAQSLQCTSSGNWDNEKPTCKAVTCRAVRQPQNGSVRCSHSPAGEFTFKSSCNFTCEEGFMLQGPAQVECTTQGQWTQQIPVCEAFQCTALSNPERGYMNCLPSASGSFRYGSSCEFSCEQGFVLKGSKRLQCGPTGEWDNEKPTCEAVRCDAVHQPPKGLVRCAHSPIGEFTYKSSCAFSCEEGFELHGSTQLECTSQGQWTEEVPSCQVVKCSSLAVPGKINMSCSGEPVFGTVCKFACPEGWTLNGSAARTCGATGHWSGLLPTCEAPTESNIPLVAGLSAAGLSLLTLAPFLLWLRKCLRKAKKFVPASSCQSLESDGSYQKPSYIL

O=C(O)C1C2CCC(O2)C1C(=O)O (centres undefined)
active: [4] 18.6 µM | [10] 24.4 µM | [12] 9.13 µM | [13] 16 µM | [16] 18.6 µM
not listed: [17] | [18] | [19]
inactive: all other assays above

CCN(CC)N=O
not listed: [2] | [3] | [5] | [13] | [17] | [18] | [19]
inactive: all other assays above

Nc1ccc(Cc2ccc(N)cc2)cc1
not listed: [2] | [3] | [4] | [13] | [18] | [19]
inactive: all other assays above

Nc1ccc(Cl)cc1N
active: [18] 27.8 µM | [19] 5.99 µM | [11] 1.69 µM | [13] 1.11 µM | [15] 0.785 µM
not listed: [1] | [2] | [3] | [4] | [14]
inactive: all other assays above

CC(C)N(Cc1ccccc1)C(=O)C(C)(C)C
not listed: [2] | [3] | [4] | [5] | [13] | [18] | [19]
inactive: all other assays above

CCC[CH2][Sn]([Cl])([CH2]CCC)[CH2]CCC
inactive: [3]
active: [2] 0.245 µM | [4] 0.148 µM | [5] 0.148 µM | [6] 0.148 µM | [7] 3.62 µM | [19] 0.148 µM | [8] 0.155 µM | [9] 0.148 µM | [10] 0.148 µM | [11] 0.148 µM | [12] 5.57 µM | [15] 0.486 µM | [16] 0.148 µM

CCCCCCCCCCCCCN1CC(C)OC(C)C1 (centres undefined)
active: [18] 26.6 µM
not listed: [1] | [2] | [3] | [5] | [13] | [17]
inactive: all other assays above

CO[C@@H]1[C@H](OC(=O)NC(=O)CCl)CC[C@]2(CO2)[C@H]1[C@@]1(C)O[C@@H]1CC=C(C)C
active: [19] 8.98 µM
not listed: [1] | [3] | [4] | [13] | [14] | [17]
inactive: all other assays above

Cc1ccc(N=C=O)cc1N=C=O
not listed: [2] | [3] | [4] | [14] | [17] | [18] | [19]
inactive: all other assays above
